In all, about 340,000 compounds went through this assay and about 6,400 (1.9%) were called active. Another 4% or so got no clear call; they are omitted. This is one part of a sample in which actives are shown more often than they occur. Unmarked numbers belong to inactive results. Calls come from the whole dose curve; as a rule, active = well fitted falling curve with a large enough effect; inconclusive = small, poorly fitted or top-dose-only effect; inactive = no such curve, though single readings can be large or run the other way.
These compounds were tested against ATP-dependent Clp protease proteolytic subunit (Bacillus subtilis (strain 168)) (UniProt P80244) (assay: qHTS Assay for Activators of ClpP). Conditions: purified B. subtilis ClpP, FRET peptide cleavage, 20 min; series mostly up to 57.5 µM; activity change, negative = active: at the top concentration.
Source text: The Clp protease proteolytic subunit (ClpP) is the core unit of the Clp complex belonging to the peptidase family S14 that hydrolyzes protein into small peptides in the presence of ATP and magnesium. It is ubiquitously expressed and is the major protease in bacteria. […] Unlike common antibiotics that simply interfere with the essential enzyme activity, ADEP binding activates the ClpP core in the absence of the regulatory Clp-ATPases leading to uncontrolled proteolysis and eventually cell death. Activators binding to the docking site on ClpP can also block formation of the ClpXP and ClpA/C-P holoenzyme complexes interfering with the normal biological functions of ClpP and thus have the potential to become new anti-microbials.
To identify activators of ClpP, a FRET based quenching reversal assay was developed using a purified B. subtilis ClpP and a decapeptide substrate (FRET-FV). The FRET-FV is tagged with a fluorescent molecule amino benzoic acid (donor) at the N-terminus and a nitrotyrosine quencher (acceptor) at the C-terminus. FRET-FV cleaves upon activation of ClpP with ADEP treatement and reverses the quenching effect of the nitrotyrosine causing an increase in fluorescence emission signal at 430nm. This assay was used to screen the Molecular Libraries Small Molecule Repository (MLSMR).
NIH Molecular Libraries Probe Production Centers Network [MLPCN]
NIH Chemical Genomics Center [NCGC]
Assay Submitter (PI): Michael Maurizi, National Cancer Institute
Two and a half microL/well of purified enzyme solution (final concentrations 10 microg/mL B. subtilis ClpP in 100 mM Tris/HCl pH8, 100 mM KCl, 0.05% low protease BSA, 2.5% glycerol, 0.01% Tween-20 buffer) was dispensed into 1536-well assay plates (Greiner, black solid, medium-binding plates) with Aurora Discovery BioRAPTR Flying Reagent Dispenser (FRD, Beckton-Dickenson). Compound solution (23 nL) was transferred to the assay plate using Kalypsys pin tool equipped with a 1536-pin tool. […] FRET signals at time 0 and after 20 min room temperature incubation were obtained using the PerkinElmer Envision plate reader with 320nm excitation and 430nm emission filters. Delta FRET value (Time 20 - Time 0) was calculated and normalized to the delta FRET value of positive control ADEP (5.8 microM final concentration) and negative control DMSO and no enzyme wells.
Note: the source files actives as falling curves though it sought activators and does not explain the sign; nearly all actives have a fitted effect of over 65% in size.

Chain of ATP-dependent Clp protease proteolytic subunit (Bacillus subtilis (strain 168)) (P80244 whole entry, looked up): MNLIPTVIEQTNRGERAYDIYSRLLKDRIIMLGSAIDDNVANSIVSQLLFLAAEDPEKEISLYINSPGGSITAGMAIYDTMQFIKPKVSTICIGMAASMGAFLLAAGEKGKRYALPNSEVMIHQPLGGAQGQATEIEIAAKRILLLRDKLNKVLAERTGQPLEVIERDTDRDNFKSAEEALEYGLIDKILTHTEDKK

Structure (SMILES) | activity change, negative = active | Potency
Cc1nn(Cc2ccccc2)c(Cl)c1C(=O)OC1CCOC1=O (stereo not given) | 0.992% | –
COc1ccc(-c2[nH]nc(-c3ccccc3)c2-c2nc3ccccc3[nH]2)cc1 | – | 25.1 µM (active)
Cc1ccc(C(=O)COc2cccc(NC(=O)c3ccco3)c2)cc1 | – | 15.8 µM (active)
CCOC(=O)C1Cn2c(nc3c(c2=O)C(C)(CC)Cc2ccccc2-3)S1 (stereo not given) | – | 28.2 µM (active)
O=C(CSC1=Nc2ccccc2C2=NC(c3ccccc3)C(=O)N12)NCC1CCCO1 (stereo not given) | – | 17.8 µM (active)
Fc1ccc2cnc(-c3ccccc3)cc2c1 | -20% | –
Cc1nc2cccnc2nc1C | 0.763% | –
CCCCN(C=O)c1c(CC)nc2c(OCc3ccccc3C(=O)OC)cccn12 | -0.714% | –
Cc1ccc(-c2ccc(CCC(=O)O)n2-c2ccc(C(N)=O)cc2)cc1 | -3.92% | –
CCCOc1ccc(F)cc1-c1cc(C(=O)Nc2ccc(F)cc2)[nH]n1 | -0.0166% | –
Brc1ccc2nc(-c3ccccc3)c(Cc3ccccc3)n2c1 | -9.97% | –
CCN1CCCC1CNC(=O)c1cc2cc(OC)c(OC)cc2[nH]1 (stereo not given) | 3.65% | –
COc1ccc(C(O)C(O)(C(=O)OC(C)C)c2ccc(C)cc2)cc1 (stereo not given) | -0.377% | –
CN(Cc1ccccc1)C(=O)c1cc2c(=O)n(C)c3ccccc3c2s1 | -25.1% | –
Cc1ccccc1CN1CCN(CC(=O)NCc2ccccn2)C1=O | -0.209% | –
Cc1nc2c(C(=O)NCc3ccc4c(c3)OCO4)c[nH]n2c(=O)c1Cc1ccccc1F | – | 31.6 µM (active)
CCOc1ccc(CCNC(=O)Cn2nc(CC)n3c(cc4sc(CC)cc43)c2=O)cc1OCC | -1.22% | –
COc1cc2ccc(C(C)=O)c(O)c2cc1OC | 3.45% | –
c1ccc2[nH]c(-c3nc4ccccc4[nH]3)nc2c1 | – | 7.08 µM (active)
Cc1ccccc1S(=O)(=O)N1[C@@H](c2cccc(Cl)c2)C(C(=O)OC(C)(C)C)=CC[C@H]1c1ccc(Cl)cc1 | -4.28% | –
Cc1cc2c(cc1C)N1C(=O)c3cc4ccccc4cc3NC(=O)C1C(=O)N2 (stereo not given) | -2.06% | –
COc1ccc2c(c1OC)C(=O)N(c1ncn[nH]1)C2 | – | 28.2 µM (active)
CN(Cc1ccccc1)C(=O)[C@@H]1CCCN1C(=O)[C@@H]1CCCN1C(=O)c1c(F)cccc1F | 1.37% | –
COCCNc1nc(-c2ccccc2)nc2c1oc1ccccc12 | -0.339% | –
CCCCN1C(=O)C(CC(=O)NCc2cccs2)CC(C(=O)N2CCCCCC2)=C1C (stereo not given) | 2.09% | –

Structure (SMILES) | activity change, negative = active | Potency
CCOC(=O)[C@]12CCC=C1N(Cc1cccc3ccccc13)C(=O)[C@H](CC(=O)NCc1cccc(C(F)(F)F)c1)C2 | -21.3% | –
COc1cccc(CNC(=O)c2cccnc2Sc2ccc(Cl)cc2)c1 | 0.0811% | –
CCCC1OC23CCCCC2C(C#N)(C#N)C1(C#N)C(=N)O3 (stereo not given) | – | 20 µM (active)
Clc1cccc[n+]1CCCC[n+]1ccccc1Cl | -3.17% | –
COc1ccc(NC(=O)c2cc(-c3ccc(C)o3)nc3ccccc23)cc1 | -0.804% | –
CN(CCC#N)c1ccc(C=O)cc1 | -10.3% | –
O=C(CC(CC(=O)c1ccccc1)c1ccco1)c1ccccc1 | -1.2% | –
CCN(C(=O)Nc1cccc2ccccc12)c1ccccc1 | 4.17% | –
CCN1CCN(C(=O)c2cc3cc4ccc(OC)cc4nc3s2)CC1 | – | 25.1 µM (active)
Cc1ccc(F)c(S(=O)(=O)NC(=O)C2(C)CCN2C(=O)c2ccco2)c1 (stereo not given) | 2.02% | –
Cc1ccc(Cc2c(-c3ccc(Cl)cc3)nc3c4ccccc4ccn23)cc1 | 49.9% | –
Cc1ccc(-n2nc(C)c(/C=N/NC(=O)c3cccs3)c2Cl)cc1 | 5.26% | –
Cc1ccc(CC2(C)C(=O)Nc3ccc(OC(F)(F)F)cc32)cc1 (stereo not given) | -1.95% | –
C=CCn1c(SCc2ccc(C(=O)NCCO)cc2)nc2ccccc2c1=O | -1.32% | –
Cc1csc[n+]1CCC1CCCCC1 | -0.672% | –
CCOCCCNC(=O)c1cn(CC)c2ccc(S(=O)(=O)N3CCc4ccccc4C3)cc2c1=O | -0.751% | –
COCCN(CCOC)c1nc(N)c2c(N)nc3c(c2c1C#N)CC(=O)N3Cc1ccc(Cl)cc1 | – | 3.16 µM (active)
N#CCCN(C(=O)COC(=O)c1ccc(S(=O)(=O)N2CCCCCC2)cc1)c1ccccc1 | 1.35% | –
CN(Cc1cn(Cc2ccc(C(F)(F)F)cc2)nn1)C1CN(Cc2cn(Cc3ccc(C(F)(F)F)cc3)nn2)S(=O)(=O)C1 (stereo not given) | 2.25% | –
COc1cc2[nH]c(C)c(CCN3CCN(c4ccccc4)CC3)c2cc1OC | -28.6% | –
Cc1cccc(Cn2c(=O)n(CCC(=O)NCCc3ccc(Cl)cc3)c(=O)c3sccc32)c1 | -1.47% | –
CCOC(=O)C1(C)CCCN(C(=O)c2ccc(F)c(Cl)c2)C1 (stereo not given) | -9.57% | –
COc1ccc2nc(C)cc(Nc3cccc(C(=O)O)c3)c2c1 | 1.33% | –
COc1cccc(-c2nnc(SCC(=O)N3CCC(C)CC3)o2)c1 | -1.81% | –
Cc1cc(C)c2cc(C#N)c(N3CCNCC3)nc2c1 | -26% | –

Source: PubChem BioAssay AID651965 (National Center for Advancing Translational Sciences (NCATS), 2013)
